Reference: PubChem BioAssay AID2315 (National Center for Advancing Translational Sciences (NCATS), 2010)
Among all 290,000 compounds or so, about 27,000 (9.3%) were called active. The sample holds actives, similar compounds and a random draw of the others, so the mix is not that of the screen. Rule as the data show it: active = inhibition mostly above about 28% (no sharp cut-off); inactive = mostly below about 43%.

Experiment: A qHTS for Small Molecule Inhibitors of Shiga Toxin; also: 0% is about no effect
Settings: Vero cells, Shiga toxin protein synthesis inhibition reporter; at 38.7 µM, hits give high values

SMILES	inhibition
Cc1ccc(CNC(=O)CCS(=O)(=O)c2ccc3c(c2)CC(C)N3C(=O)C2CC2)o1 (centres undefined)	32.1% (inactive)
Cc1c(S(=O)(=O)NC(C)c2ccccc2)c(=O)n(C)c(=O)n1C (centres undefined)	-36.1% (inactive)
CC(C)NC(=O)C(=O)N/N=C/c1ccco1	-4.96% (inactive)
Cc1ccc2c(c1)N(S(=O)(=O)c1cc(-c3cc(C)no3)ccc1C)CCO2	18.2% (inactive)
O=C(Cn1c(=O)n(CC2CS2)c2ccccc21)N1CCCCC1 (centres undefined)	-7.24% (inactive)
O=C1c2ccccc2NC(c2ccc(-c3cccc(Cl)c3)o2)N1O (centres undefined)	58.1% (active)
O=[N+]([O-])c1ccccc1NCc1ccccc1Cl	8.89% (inactive)
C/C(=N\Nc1nc2ccccc2[nH]1)c1cccs1	97.5% (active)
Cc1ccc(-c2cc(C(=O)Nc3nn[nH]n3)c3ccccc3n2)c(C)c1	-11.6% (inactive)
Cc1ccc2[nH]cc(CCNC(=O)C3CCCCC3)c2c1	-0.198% (inactive)
CCc1ccc(NC(=O)CN2CCC(C(=O)c3ccc(OC)cc3)CC2)cc1	-10.2% (inactive)
COc1ccc(NC(=O)N2CCCC2C(=O)NCc2ccccc2Cl)cc1 (centres undefined)	-3.06% (inactive)
COc1ccc(N2CCN(C(=O)CN3C(=O)COc4ccccc43)CC2)cc1	23.1% (inactive)
CN(Cc1ccc(F)cc1Cl)S(=O)(=O)c1cccs1	39.1% (inactive)
O=C(Cc1nc2ccccc2[nH]c1=O)c1ccc(Cl)cc1	66.3% (active)
CCCn1c(C(C)Nc2nc(-c3ccc(C)cc3)cs2)nc2cc(Cl)c(N3CCCCC3)cc21 (centres undefined)	-1.11% (inactive)
O=C(Nc1ccc2oc(-c3ccccc3F)nc2c1)c1ccco1	85.3% (active)
COc1ccc(N2C(=O)NC(NS(=O)(=O)c3ccc(Cl)cc3)(C(F)(F)F)C2=O)cc1 (centres undefined)	-3.26% (inactive)
COCCNc1cc(-c2ccccc2)nc2cc(-c3cccc(F)c3)nn12	13.9% (inactive)
Cc1cccc(CS(=O)(=O)c2ncc(Cl)c(C(=O)Nc3ccc(F)cc3)n2)c1	53.3% (active)
CCn1c(SCCC(C)C)nnc1-c1c[nH]c2ccccc12	-3.59% (inactive)
CCOC(=O)c1cc(=O)c2ccc(OCc3ccccc3)cc2o1	-1.81% (inactive)
COc1ccc2c(Cl)c(-c3nnco3)sc2c1	-0.739% (inactive)
O=C(CSc1nnnn1C1CCCC1)Nc1ccc2c(c1)OCCO2	129% (active)
CCOC(=O)c1ccc(NC(=S)N2CCCC2)cc1	8.67% (inactive)

SMILES	inhibition
CCCc1nnc(NC(=O)c2cc(OC)cc(OC)c2)s1	34.6% (inactive)
CC(=O)c1cccc(NC(=O)CN2C(=O)c3cccnc3Oc3ccc(Cl)cc32)c1	1.59% (inactive)
Brc1ccc2nc(N3CCCC3)sc2c1	133% (active)
O=C(CNC(=O)COc1ccccc1)NCCc1ccccn1	-6.4% (inactive)
COc1cc(C(C(=O)NC2CCCC2)N(C(=O)c2ccco2)c2ccccc2C(C)=O)cc(OC)c1OC (centres undefined)	-3.47% (inactive)
O=C(NCc1ccco1)c1sc2cccc(F)c2c1Cl	80.8% (active)
COc1ccc(NC2CCCN(C(=O)c3ccncc3)C2)cc1 (centres undefined)	-17.1% (inactive)
CCOc1ccc(N(C(=O)c2snc(C(N)=O)c2N)C(C(=O)NCC2CCCO2)c2c[nH]c3ccccc23)cc1 (centres undefined)	-13.1% (inactive)
CS(=O)(=O)N(CC(=O)N1CCOCC1)c1cccc(Cl)c1Cl	1.97% (inactive)
COc1cccc(NC(=O)N2CCC(NC(=O)C(Cc3cccc(C)c3)NC(C)=O)CC2)c1 (centres undefined)	1.56% (inactive)
C#CCSc1nnc(-c2sc3ccccc3c2Cl)o1	89.1% (active)
COc1ccc(C2CC(c3ccccc3)=NN2C(=O)COC(=O)COc2ccccc2)cc1 (centres undefined)	30.8% (inactive)
CCc1nnc(NC(=O)/C=C/c2ccc(C)o2)s1	26.8% (inactive)
CC1(C(=O)N/N=C/c2cc3c(cc2Br)OCO3)CC1(Br)Br (centres undefined)	-11.8% (inactive)
O=C(Nc1ccccc1N1CCCCC1)c1cccc(F)c1	16.3% (inactive)
CCC1Oc2ccccc2N(CC(=O)NCCCN2CCN(CC)CC2)C1=O (centres undefined)	-4.33% (inactive)
Cc1ccc(/C=N/NC(=O)c2cc3ccccc3cc2O)o1	51.6% (active)
CCCC(C)NC(=O)C1CCN(C(=O)C2CC(=O)N(c3ccc(C)cc3)C2)CC1 (centres undefined)	9.21% (inactive)
CC(=O)Nc1ccc(/C=C/C(=O)c2ccccc2)cc1	58.1% (active)
COc1ccccc1-n1c(C)nc2cc(C(=O)NCc3ccc4c(c3)OCO4)ccc21	11.2% (inactive)
COCCNC(=O)c1ccc(N2CCC3(CC2)OCCO3)c([N+](=O)[O-])c1	7.01% (inactive)
Nc1ccc(SCCN2C(=O)c3ccccc3C2=O)cc1	85% (active)
COc1ccc2[nH]cc(/C=C(/C#N)S(=O)(=O)c3ccccc3)c2c1	-6.23% (inactive)
O=C(Nc1ccccc1)/C(=C/c1ccc([N+](=O)[O-])cc1)NC(=O)c1ccccc1	0.876% (inactive)
O=C(Cc1c(F)cccc1Cl)Nc1ncc([N+](=O)[O-])s1	75.5% (active)

SMILES	inhibition
CCOC(=O)C1CCN(Cc2nnc(-c3cccc(Br)c3)o2)CC1	-4.47% (inactive)
Fc1cc(F)c2nc(Nc3nc4c(F)cccc4s3)sc2c1	28.3% (inactive)
CC(C)NC(=O)c1ccc(Cl)cc1Cl	8.65% (inactive)
Cc1cccc(NC(=O)c2ccc([N+](=O)[O-])o2)c1	55.5% (active)
COc1ccc2cc(-c3[nH]ncc3CNCCn3nc(C)cc3C)ccc2c1	67.7% (active)
Cc1ccc(C(=O)NNC(=O)OC(C)(C)C)c(Cl)c1	90.5% (active)
CCOc1ccc(S(=O)(=O)Nc2ccc(OC)nc2)cc1	33.9% (inactive)
CCn1c(SCc2cccc(C(=O)O)c2)nnc1-c1ccc(Cl)cc1	7.08% (inactive)
COc1ccc(-n2cnnc2SCC(=O)Nc2cccc(S(N)(=O)=O)c2)cc1	-21.7% (inactive)
CC1CCN(C(=O)Cn2nnnc2CN2CCOCC2)CC1	15.5% (inactive)
CCc1ccc(NC(=O)N2CCN(c3ccccc3)CC2)cc1	20.1% (inactive)
COc1ccc(NC(=O)CN(C)C(=O)CNC(=O)C2CCCCC2)cc1	14.6% (inactive)
Cc1ccc(S(=O)(=O)N2CCN(C(=O)COC(=O)c3c(C)noc3C)CC2)c(C)c1	-4.13% (inactive)
O=C(c1cccc(-n2cccc2)c1)N1CCN(S(=O)(=O)c2ccc(F)cc2)CC1	-1.04% (inactive)
Cc1cc2nc(-c3ccc(NC(=O)c4cccnc4)cc3)oc2cc1C	101% (active)
CC(C)CC(=O)c1c[nH]c(C(=O)NCc2ccccc2)c1	-10% (inactive)
COC(=O)c1cnc(Nc2cc(C)ccc2OC)c2ccccc12	-8.41% (inactive)
COc1ccc(CN(C)C(=O)Cc2c[nH]c3ccccc23)c(OC)c1OC	-4.06% (inactive)
O=S(=O)(Nc1ccccc1)c1ccc(NS(=O)(=O)c2cccs2)cc1	-2.44% (inactive)
COC(=O)CN1C(=O)[C@H]2[C@@H](C3CC3)N3C(=O)CN(Cc4ccc(-c5ccccc5)cc4)C(=O)[C@@]3(Cc3ccccc3)[C@H]2C1=O	9.74% (inactive)
CCOc1ccc(C(=O)Nc2ccncc2)cc1	77.7% (inactive)
Cc1sc2ncn(CC(=O)NCCCC(=O)N(C)Cc3ccccc3)c(=O)c2c1C	-9.55% (inactive)
CC(C)(C)c1cc[n+](-c2[nH]c(=O)sc2/C=N/N=C(\[O-])c2ccccc2)cc1	25.8% (inactive)
Cc1cccc(N2C(=O)CC(SC(N)=Nc3ccccc3)C2=O)c1 (centres undefined)	-8.18% (inactive)
COc1ccc(CCNC(=O)c2c(C)nn(-c3ccccc3)c2Cl)cc1	15.3% (inactive)

SMILES	inhibition
Fc1ccc(-c2ccc(-c3nn4c(-c5ccco5)nnc4s3)o2)cc1	26.5% (active)
COc1ccccc1CNS(=O)(=O)CC12CCC(CC1=O)C2(C)C (centres undefined)	-4.21% (inactive)
CCCc1cc(=O)n2[nH]c(C)c(-c3ccc(Cl)cc3)c2n1	-5.47% (inactive)
O=C(Nc1nnc(-c2ccc(Cl)cc2)o1)c1ccccc1Br	16.2% (inactive)
Cc1cc(C)cc(NC(=O)CSc2ccccc2)c1	29.4% (inactive)
Cc1cccc(NC(=O)c2nnn(-c3cccc(C(F)(F)F)c3)c2N)c1	31.4% (inactive)
Cc1ccccc1-c1nnn(CC(=O)c2ccc(S(=O)(=O)N3CCCC3)cc2)n1	-5.14% (inactive)
OC(COc1ccc(F)cc1Cl)CN1CCc2ccccc2C1 (centres undefined)	16.9% (inactive)
Cc1cc(OCC(=O)NCC(O)c2ccccc2)c2c(C)c(C)c(=O)oc2c1 (centres undefined)	0.938% (inactive)
Cc1cc(C)cc(NS(=O)(=O)Cc2ccccc2)c1	40.6% (inactive)
O=C(Nc1ccc(F)cc1)c1ccc(S(=O)(=O)NCc2cccnc2)cc1	27.5% (inactive)
COC(=O)C1[C@H]2SC(C)(C)C(C(=O)OC)N2C(=O)N1Cc1nc2ccccc2s1 (some centres undefined)	5.52% (inactive)
NC(=O)C1CC(=O)N(c2ccc(OCC(=O)NCc3ccccc3)cc2)C1 (centres undefined)	-19.2% (inactive)
COc1ccc(CCNC(=S)N2CCN(S(=O)(=O)c3ccc(Cl)cc3)CC2)cc1	-14.7% (inactive)
Nc1ccc(-c2sc(N)nc2-c2ccccc2)cc1	-12.4% (inactive)
Cc1occc(=O)c1OCc1ccc(F)cc1	-2.22% (inactive)
COc1cccc(Nc2ncccc2C(=O)O)c1	96.7% (active)
O=C(NC1CCCC1)C1CCN(C(=O)Nc2cccc(Cl)c2)CC1	-5.04% (inactive)
O=C(CN1C(=O)c2ccccc2C1=O)NCc1ccc(C(=O)O)cc1	5.13% (inactive)
NC(=NC(=O)c1ccccc1)N1CCOCC1	-9.05% (inactive)
O=C(O)CCCn1c(=O)c2cccn2c2ccc(F)cc21	-8.92% (inactive)
Cc1ccc(NC(=O)C2CC(c3ccc(F)cc3)=NO2)cc1 (centres undefined)	-22.6% (inactive)
CCCOc1cccc(C(=O)Nc2ccccc2C(=O)N2CCN(C)CC2)c1	1.15% (inactive)
Cc1cc(C)c(OCCN2CC(C)OC(C)C2)c(Br)c1 (centres undefined)	14.6% (inactive)
